Assay results taken from PubChem BioAssay (EPA / NIEHS).
Active and inactive are the calls of the source. Rule for the calls: active = hit-call score of the fitted dose curve at least 0.9, where 1 is the maximum; inactive = score below 0.9.

Assay: ATG_TA_CIS: Attagene CIS-FACTORIAL HepG2 Assay for human TA Basal Promoter (AID 2282964)
Conditions: HepG2 Attagene CIS-factorial TA basal promoter reporter; actives raise or lower the signal
How it was run: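 HepG2 cells transiently transfected with multiple reporter units under cis promoter elements, reporting endogenous transcription factor activity; this endpoint tracks the TA basal promoter as background control. Reporter mRNA after 24 h dosing measured by RT-PCR/capillary electrophoresis; bidirectional fits versus DMSO.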
In the case of `CC(C)(C)c1n[nH]c(=S)n(N)c1=O`, the outcome is reported as “inactive”. For `CC(C)[C@H]1CC[C@@H](C)CC1=O`, the outcome was “inactive”. For `COc1ccc(OC)c(OC)c1`, the outcome was “inactive”. With `CCCCCC(=O)OCCc1ccccc1` the outcome was “inactive”. With `NC(N)=NC(=O)c1nc(Cl)c(N)nc1N` the outcome was “inactive”. In the case of `O=C(O)Cc1cccc2ccccc12`, the outcome is reported as “inactive”. In the case of `OC1OC[C@@H](O)[C@H](O)[C@H]1O` (some centres not stated), the outcome is reported as “inactive”. With `CC(=O)OCc1ccc2c(c1)OCO2` the outcome was “inactive”. For `CCCCCCCCC=O`, the outcome was “inactive”. With `CCC(O)CO` (configuration not stated) the outcome was “inactive”. In the case of `O=C1NC(=O)c2ccccc21`, the outcome is reported as “inactive”. With `CC1(C)[C@H](C(=O)OCc2cccc(Oc3ccccc3)c2)[C@@H]1C=C(Cl)Cl` the outcome was “inactive”. In the case of `CC1(C)OC[C@@H]2O[C@@]3(C(=O)O)OC(C)(C)O[C@H]3[C@@H]2O1`, the outcome is reported as “inactive”. With `CCCCc1ccc(N)cc1` the outcome was “inactive”. In the case of `S=C(S)NCCNC(=S)S`, the outcome is reported as “inactive”. In the case of `OCC(CO)(CO)COCC(CO)(CO)CO`, the outcome is reported as “inactive”. For `Cc1ccc(C(C)C)cc1O`, the outcome was “inactive”. With `Nc1ccc(S(=O)(=O)O)c(N)c1` the outcome was “inactive”. With `CC(C)(CO)[N+](=O)[O-]` the outcome was “inactive”. In the case of `CCCC/C=C\CCCCCCCCCC=O`, the outcome is reported as “inactive”. For `CCC(=O)OCc1ccccc1`, the outcome was “inactive”. With `CO[Si](CCCn1c(=O)n(CCC[Si](OC)(OC)OC)c(=O)n(CCC[Si](OC)(OC)OC)c1=O)(OC)OC` the outcome was “inactive”. For `CCCC[n+]1ccccc1`, the outcome was “inactive”. With `C=C(C)[C@@H]1CC[C@@H](C)C[C@@H]1O` the outcome was “inactive”. In the case of `Nc1cccc(S(=O)(=O)c2cccc(N)c2)c1`, the outcome is reported as “inactive”. With `O=C(O)CCCCCCCCCCC(=O)O` the outcome was “inactive”. With `Cc1c(N(C)C)c(=O)n(-c2ccccc2)n1C` the outcome was “inactive”. In the case of `CC(C)c1ccc(C(C)C)cc1`, the outcome is reported as “inactive”. For `COc1c(Cl)c(Cl)c(Cl)c(Cl)c1Cl`, the outcome was “inactive”. For `CC(=O)OCCOC(C)=O`, the outcome was “inactive”.

Assay: ATG_TCF_b_cat_CIS: Attagene CIS-FACTORIAL HepG2 Assay for human T-Cell-Factor with beta-catenin (TCF/b-cat) (AID 2282965)
Conditions: HepG2 TCF/beta-catenin cis-reporter transcription, actives raise or lower the signal
How it was run: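 HepG2, transient MRTU transfection, cis-element-driven reporters (endogenous TFs). 24 h compound exposure. Readout: reporter mRNA by RT-PCR + 6-FAM primer extension, HpaI digest, capillary electrophoresis. Gain/loss fit vs DMSO baseline.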
In the case of `O=[N+]([O-])c1ccc(Nc2ccc(Nc3ccccc3)c(S(=O)(=O)O)c2)c([N+](=O)[O-])c1`, the AC50 is reported as 134 µM (active). With `CC(C)(C)c1n[nH]c(=S)n(N)c1=O` the outcome was “inactive”. In the case of `CC(C)[C@H]1CC[C@@H](C)CC1=O`, the outcome is reported as “inactive”. With `COc1ccc(OC)c(OC)c1` the outcome was “inactive”. With `CCCCCC(=O)OCCc1ccccc1` the outcome was “inactive”. In the case of `NC(N)=NC(=O)c1nc(Cl)c(N)nc1N`, the outcome is reported as “inactive”. With `O=C(O)Cc1cccc2ccccc12` the outcome was “inactive”. With `OC1OC[C@@H](O)[C@H](O)[C@H]1O` (some centres not stated) the outcome was “inactive”. For `CC(=O)OCc1ccc2c(c1)OCO2`, the outcome was “inactive”. With `CCCC(=O)OCCC(C)CCC=C(C)C` (configuration not stated) the outcome was “inactive”. In the case of `CCCCCCCCC=O`, the outcome is reported as “inactive”. For `CCC(O)CO` (configuration not stated), the outcome was “inactive”. For `O=C1NC(=O)c2ccccc21`, the outcome was “inactive”. With `CC1(C)[C@H](C(=O)OCc2cccc(Oc3ccccc3)c2)[C@@H]1C=C(Cl)Cl` the outcome was “inactive”. For `CC1(C)OC[C@@H]2O[C@@]3(C(=O)O)OC(C)(C)O[C@H]3[C@@H]2O1`, the outcome was “inactive”. In the case of `CCCCc1ccc(N)cc1`, the AC50 is reported as 28.2 µM (active). In the case of `S=C(S)NCCNC(=S)S`, the outcome is reported as “inactive”. With `OCC(CO)(CO)COCC(CO)(CO)CO` the outcome was “inactive”. For `O=C(O)c1snc(Cl)c1Cl`, the AC50 was 167 µM (active). In the case of `Cc1ccc(C(C)C)cc1O`, the outcome is reported as “inactive”. With `Nc1ccc(S(=O)(=O)O)c(N)c1` the outcome was “inactive”. With `CC(C)(CO)[N+](=O)[O-]` the outcome was “inactive”. With `O=C[C@@H](O)[C@H](O)[C@H](O)CO` the outcome was “inactive”. For `CCCC/C=C\CCCCCCCCCC=O`, the outcome was “inactive”. For `CCC(=O)OCc1ccccc1`, the outcome was “inactive”. With `CO[Si](CCCn1c(=O)n(CCC[Si](OC)(OC)OC)c(=O)n(CCC[Si](OC)(OC)OC)c1=O)(OC)OC` the outcome was “inactive”. For `CCCC[n+]1ccccc1`, the outcome was “inactive”. For `C=C(C)[C@@H]1CC[C@@H](C)C[C@@H]1O`, the outcome was “inactive”. In the case of `Cc1ccccc1C=O`, the outcome is reported as “inactive”. In the case of `Nc1cccc(S(=O)(=O)c2cccc(N)c2)c1`, the outcome is reported as “inactive”. With `O=C(O)CCCCCCCCCCC(=O)O` the outcome was “inactive”. For `O=Nc1ccc(Nc2ccccc2)cc1`, the AC50 was 20.9 µM (active). For `Cc1c(N(C)C)c(=O)n(-c2ccccc2)n1C`, the outcome was “inactive”. With `CC(C)c1ccc(C(C)C)cc1` the outcome was “inactive”. With `COc1c(Cl)c(Cl)c(Cl)c(Cl)c1Cl` the outcome was “inactive”. With `CC(=O)OCCOC(C)=O` the outcome was “inactive”. In the case of `C=CCOC(=O)CCC1CCCCC1`, the outcome is reported as “inactive”. For `NC(=O)NC1NC(=O)NC1=O` (configuration not stated), the outcome was “inactive”.

Assay: ATG_TAL_CIS: Attagene CIS-FACTORIAL HepG2 Assay for human TAL Basal Promoter (AID 2282966);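 note: background control endpoint measuring basal TAL promoter reporter mRNA not a specific factor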
Conditions: HepG2 Attagene cis-factorial TAL promoter reporter; actives raise or lower the signal
How it was run: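 Human hepatoma HepG2 cells, transfected with promoter-regulated reporter units, were treated 24 h. Reporter transcript levels, measured through RT-PCR and capillary electrophoresis, were fitted for gain or loss relative to DMSO.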
For `O=[N+]([O-])c1ccc(Nc2ccc(Nc3ccccc3)c(S(=O)(=O)O)c2)c([N+](=O)[O-])c1`, the outcome was “inactive”. For `CC(C)(C)c1n[nH]c(=S)n(N)c1=O`, the outcome was “inactive”. In the case of `CC(C)[C@H]1CC[C@@H](C)CC1=O`, the outcome is reported as “inactive”. In the case of `COc1ccc(OC)c(OC)c1`, the outcome is reported as “inactive”. With `CCCCCC(=O)OCCc1ccccc1` the outcome was “inactive”. For `NC(N)=NC(=O)c1nc(Cl)c(N)nc1N`, the outcome was “inactive”. For `O=C(O)Cc1cccc2ccccc12`, the outcome was “inactive”. In the case of `OC1OC[C@@H](O)[C@H](O)[C@H]1O` (some centres not stated), the outcome is reported as “inactive”. In the case of `CC(=O)OCc1ccc2c(c1)OCO2`, the outcome is reported as “inactive”. With `CCCC(=O)OCCC(C)CCC=C(C)C` (configuration not stated) the outcome was “inactive”. In the case of `CCCCCCCCC=O`, the outcome is reported as “inactive”. For `O=C1NC(=O)c2ccccc21`, the outcome was “inactive”. In the case of `CC1(C)[C@H](C(=O)OCc2cccc(Oc3ccccc3)c2)[C@@H]1C=C(Cl)Cl`, the outcome is reported as “inactive”. With `CC1(C)OC[C@@H]2O[C@@]3(C(=O)O)OC(C)(C)O[C@H]3[C@@H]2O1` the outcome was “inactive”. With `CCCCc1ccc(N)cc1` the outcome was “inactive”. In the case of `S=C(S)NCCNC(=S)S`, the outcome is reported as “inactive”. With `O=C(O)c1snc(Cl)c1Cl` the outcome was “inactive”. For `Cc1ccc(C(C)C)cc1O`, the outcome was “inactive”. For `Nc1ccc(S(=O)(=O)O)c(N)c1`, the outcome was “inactive”. For `CC(C)(CO)[N+](=O)[O-]`, the outcome was “inactive”. For `O=C[C@@H](O)[C@H](O)[C@H](O)CO`, the outcome was “inactive”. For `CCCC/C=C\CCCCCCCCCC=O`, the outcome was “inactive”. In the case of `CCC(=O)OCc1ccccc1`, the outcome is reported as “inactive”. For `CO[Si](CCCn1c(=O)n(CCC[Si](OC)(OC)OC)c(=O)n(CCC[Si](OC)(OC)OC)c1=O)(OC)OC`, the outcome was “inactive”. With `CCCC[n+]1ccccc1` the outcome was “inactive”. In the case of `C=C(C)[C@@H]1CC[C@@H](C)C[C@@H]1O`, the outcome is reported as “inactive”. For `Nc1cccc(S(=O)(=O)c2cccc(N)c2)c1`, the outcome was “inactive”. With `O=C(O)CCCCCCCCCCC(=O)O` the outcome was “inactive”. For `O=Nc1ccc(Nc2ccccc2)cc1`, the outcome was “inactive”. For `Cc1c(N(C)C)c(=O)n(-c2ccccc2)n1C`, the outcome was “inactive”. For `CC(C)c1ccc(C(C)C)cc1`, the outcome was “inactive”. With `COc1c(Cl)c(Cl)c(Cl)c(Cl)c1Cl` the outcome was “inactive”. In the case of `C=CCOC(=O)CCC1CCCCC1`, the outcome is reported as “inactive”. In the case of `NC(=O)NC1NC(=O)NC1=O` (configuration not stated), the outcome is reported as “inactive”.
